Source: PubChem BioAssay (Tox21)
Inconclusive results are not listed. Active and inactive are the calls of the source. Unless noted, calls come from the whole dose curve; as a rule, active = well fitted curve in the direction sought with a large enough effect in the repeat runs; inconclusive = weak or mixed curves; inactive = no such curve, though single readings can be large; an effect the other way counts as inactive or inconclusive.

Key:
[1] = qHTS assay to identify small molecule agonists of the androgen receptor (AR) signaling pathway in the presence of an antagonist - cell viability counter screen (AID 1259379);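 note: MDA-kb2 human breast cancer cells carrying an MMTV luciferase reporter; series mostly up to about 92 µM; nearly all actives have a fitted effect of over 25% in size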
Outline: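 MDA-kb2 cells (MMTV-luciferase, AR/GR), 3,000/well, 5 h attachment, then 3.0 µM nilutamide (final) and compounds at 15 concentrations. Viability by CellTiter-Fluor fluorescence after 16 h at 37 °C, 0% CO2, in the reporter wells.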

[2] = molecular target: Androgen receptor (Homo sapiens) (UniProt P10275); assay: qHTS assay to identify small molecule agonists of the androgen receptor (AR) signaling pathway in the presence of an antagonist (AID 1259381; calls by dose curve; note: nearly all actives have a fitted effect of over 15% in size)
Androgen receptor (Homo sapiens), sequence (P10275 whole entry, looked up): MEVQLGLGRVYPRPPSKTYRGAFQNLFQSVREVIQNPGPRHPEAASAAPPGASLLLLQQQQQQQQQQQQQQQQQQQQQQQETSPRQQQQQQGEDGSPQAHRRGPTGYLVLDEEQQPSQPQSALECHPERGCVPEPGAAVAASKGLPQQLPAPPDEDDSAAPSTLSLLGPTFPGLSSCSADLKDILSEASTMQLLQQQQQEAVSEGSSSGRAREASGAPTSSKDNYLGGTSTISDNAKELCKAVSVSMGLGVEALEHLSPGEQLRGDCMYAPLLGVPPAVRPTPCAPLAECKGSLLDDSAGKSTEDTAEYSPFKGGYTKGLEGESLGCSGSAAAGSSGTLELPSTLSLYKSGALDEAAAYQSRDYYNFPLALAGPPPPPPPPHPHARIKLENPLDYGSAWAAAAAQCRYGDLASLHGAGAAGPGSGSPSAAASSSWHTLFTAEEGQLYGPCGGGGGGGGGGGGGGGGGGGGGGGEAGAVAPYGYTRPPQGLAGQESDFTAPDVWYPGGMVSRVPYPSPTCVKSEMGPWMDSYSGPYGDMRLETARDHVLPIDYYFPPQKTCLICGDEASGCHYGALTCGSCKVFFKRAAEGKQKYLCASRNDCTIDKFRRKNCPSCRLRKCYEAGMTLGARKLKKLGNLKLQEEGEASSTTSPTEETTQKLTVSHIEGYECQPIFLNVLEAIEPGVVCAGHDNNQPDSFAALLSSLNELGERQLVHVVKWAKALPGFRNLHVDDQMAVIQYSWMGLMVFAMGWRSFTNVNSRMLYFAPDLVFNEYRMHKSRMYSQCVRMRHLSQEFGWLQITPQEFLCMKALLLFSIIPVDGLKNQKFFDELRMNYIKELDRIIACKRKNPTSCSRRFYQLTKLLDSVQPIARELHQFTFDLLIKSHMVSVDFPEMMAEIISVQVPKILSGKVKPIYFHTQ
Outline: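 MDA-kb2 cells carrying MMTV-luciferase (AR/GR responsive), 3,000 cells/well, co-treated with 3.0 uM nilutamide final. Compounds at 15 concentrations, 16 hr at 37C without CO2. Luciferase luminescence read after 30 min with ONE-Glo.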

[3] = molecular target: Estrogen receptor (Homo sapiens) (UniProt P03372); assay: qHTS assay to identify small molecule agonists of the estrogen receptor alpha (ER-alpha) signaling pathway in the presence of an antagonist (AID 1259383; calls by dose curve; note: top concentration of the series differs between compounds; nearly all actives have a fitted effect of over 15% in size)
Estrogen receptor (Homo sapiens), sequence (P03372 whole entry, looked up): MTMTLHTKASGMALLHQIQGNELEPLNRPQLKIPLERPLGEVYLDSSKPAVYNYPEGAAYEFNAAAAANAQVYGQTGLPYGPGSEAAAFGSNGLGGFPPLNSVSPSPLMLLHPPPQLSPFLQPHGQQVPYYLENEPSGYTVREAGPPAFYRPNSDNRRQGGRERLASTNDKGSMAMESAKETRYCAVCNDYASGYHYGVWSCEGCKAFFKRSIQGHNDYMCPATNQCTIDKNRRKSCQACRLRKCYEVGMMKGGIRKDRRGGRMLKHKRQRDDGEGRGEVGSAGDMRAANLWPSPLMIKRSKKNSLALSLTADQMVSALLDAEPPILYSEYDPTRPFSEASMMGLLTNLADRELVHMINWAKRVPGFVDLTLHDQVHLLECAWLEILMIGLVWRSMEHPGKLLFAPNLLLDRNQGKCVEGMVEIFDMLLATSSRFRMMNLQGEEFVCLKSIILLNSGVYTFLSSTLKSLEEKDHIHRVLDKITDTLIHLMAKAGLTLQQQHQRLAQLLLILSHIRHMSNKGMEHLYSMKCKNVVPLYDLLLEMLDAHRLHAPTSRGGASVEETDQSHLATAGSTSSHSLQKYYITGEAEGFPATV
Outline: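 VM7Luc4E2 cells express endogenous full-length ER-alpha with an ERE-luciferase reporter and were hormone-deprived for 5 days. Compounds at 15 concentrations were added with 10.0nM ICI-182,780 for 22hr at 37C. Luminescence was read with ONE-Glo.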

[4] = qHTS assay to identify small molecule agonists of the estrogen receptor beta (ER-beta) signaling pathway - cell viability counter screen (AID 1259380); note: nearly all actives have a fitted effect of over 30% in size
Outline: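 ER-beta-UAS-bla HEK293T cells in medium with 2% charcoal-stripped FBS, pre-incubated 6 hr, then treated 16 hr at 37C. Cytotoxicity read in the same wells by CellTiter-Glo luminescence after 30 min at room temperature.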

[5] = qHTS assay to identify small molecule antagonists of the estrogen receptor beta (ER-beta) signaling pathway - cell viability counter screen (AID 1259382);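 note: HEK293T cells carrying ER-beta-UAS-bla reporter stimulated with estradiol; series mostly up to about 92 µM; nearly all actives have a fitted effect of over 55% in size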
Outline: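 ER-beta-UAS-bla HEK293T cells in 2% charcoal-stripped FBS medium, treated with compound plus 1 nM 17-beta-estradiol for 16 h at 37C. Viability read by CellTiter-Glo luminescence after 30 min at room temperature in the same wells.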

[6] = qHTS assay to identify small molecule agonists or antagonists of the thyroid stimulating hormone receptor (TSHR) signaling pathway - wild type cell line counter screen (AID 1259384; calls by dose curve)
Outline: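 Wild-type Hek293 cells, 800/well, 18 h at 37C, then compound with Ro20-1724 for 30 min RT. cAMP by HTRF (cAMP-d2/anti-cAMP cryptate), 1 h RT, fluorescence read. 15 concentrations, triplicates.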

[7] = molecular target: Thyrotropin receptor (Homo sapiens) (UniProt P16473); assay: qHTS assay to identify small molecule antagonists of the thyroid stimulating hormone receptor (TSHR) signaling pathway (AID 1259385; calls by dose curve; note: nearly all actives have a fitted effect of over 20% in size)
Thyrotropin receptor (Homo sapiens), sequence (P16473 whole entry, looked up): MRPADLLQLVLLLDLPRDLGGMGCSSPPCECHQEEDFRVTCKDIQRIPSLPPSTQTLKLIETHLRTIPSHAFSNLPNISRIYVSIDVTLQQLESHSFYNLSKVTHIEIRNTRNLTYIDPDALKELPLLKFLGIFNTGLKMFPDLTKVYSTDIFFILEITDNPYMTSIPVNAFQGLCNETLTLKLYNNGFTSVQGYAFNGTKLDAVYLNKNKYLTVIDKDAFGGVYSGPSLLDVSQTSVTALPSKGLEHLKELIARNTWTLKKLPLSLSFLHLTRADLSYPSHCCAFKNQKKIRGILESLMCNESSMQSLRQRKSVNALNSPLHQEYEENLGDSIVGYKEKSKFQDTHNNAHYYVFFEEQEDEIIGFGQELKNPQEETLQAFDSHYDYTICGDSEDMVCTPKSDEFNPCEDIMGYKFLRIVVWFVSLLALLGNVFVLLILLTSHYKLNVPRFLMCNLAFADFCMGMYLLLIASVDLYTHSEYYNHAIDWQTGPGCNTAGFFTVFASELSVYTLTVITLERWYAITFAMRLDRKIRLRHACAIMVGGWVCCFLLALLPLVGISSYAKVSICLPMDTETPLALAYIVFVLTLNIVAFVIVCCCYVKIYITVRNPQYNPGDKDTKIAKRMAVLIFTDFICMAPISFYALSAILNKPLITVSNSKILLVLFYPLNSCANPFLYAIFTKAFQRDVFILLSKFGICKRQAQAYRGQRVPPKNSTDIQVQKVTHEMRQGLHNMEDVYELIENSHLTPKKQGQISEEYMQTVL
Outline: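 TSHR-HEK293 cells (800/well) plated 18 h, then compounds with Ro20-1724 and TSH at 1.5 ng/mL final, 30 min at room temperature. cAMP quantified by HTRF (cAMP-d2/anti-cAMP-cryptate, 1 h); 15 concentrations in triplicate.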

Measured: Potency

CCCCCC[C@@H](O)C/C=C\CCCCCCCC(=O)OCC(O)CO (stereo partly drawn)
inactive: [1] | [2] | [3]

CC(C)C(O)(c1ccc(OC(F)(F)F)cc1)c1cncnc1 (stereo not drawn)
inactive: [1] | [4] | [5] | [6]

Cc1ccccc1N=C(N)Nc1ccccc1C
inactive: [1] | [4] | [5] | [3] | [6] | [7]
